# According to PubChem BioAssay AID1347131 (National Center for Advancing Translational Sciences (NCATS), 2019):
# About 2,000 (0.49%) of roughly 410,000 compounds were called active. Entries that show only a call come without a potency. Roughly 8% stayed inconclusive and do not appear here. This is one part of a sample in which actives are shown more often than they occur. The call rests on the fitted dose curve; tested in HEK293 reporter line.
# Experiment: qHTS Assay for Foot and Mouth Disease Virus Antivirals: Primary Screen against the MLPCN compound library; further: nearly all actives have a fitted effect of over 55% in size
# Conditions: FMDV antiviral cell-based qHTS; series mostly up to 57.9 µM
# Potency means the concentration at half of the fitted maximal effect.
row,SMILES,Potency
1,COc1ccc(CN2CCN(Cc3ccc(C(F)(F)F)cc3)CC2)c(OC)c1,inactive
2,Cc1ccc(S(=O)(=O)c2c(C)nn(C(C)(C)C)c2OC(=O)C(C)(C)C)cc1,inactive
3,O=C(NCc1ccc(F)cc1)c1cc(Sc2ccc(F)cc2F)nc2ccccc12,inactive
4,Cn1ncc(S(=O)(=O)Cc2ccccc2)c(Cl)c1=O,20 µM (active)
5,COc1ccc(C(CC(=O)Nc2cc([N+](=O)[O-])ccc2OC)c2ccccc2)cc1 (centres undefined),inactive
6,O=C(Nc1ccc(F)cc1F)c1ccc2c(c1)[nH]c(=O)n2Cc1ccc(F)cc1,inactive
7,Cc1nn(-c2ccccc2)nc1C(=O)NN,inactive
8,O=C1Nc2ccc(Br)cc2/C1=C/C(=O)c1ccccc1,inactive
9,Cc1ccc(Nc2sc(C(=O)c3ccccc3)c(N)c2C(=O)Nc2ccc(Cl)cc2)cc1,15.8 µM (active)
10,O=C(NC1CC1)C1CCN(S(=O)(=O)c2cc([N+](=O)[O-])ccc2Cl)CC1,inactive
11,Cc1cc(=O)[nH]c(N/N=C/C2=C(N3CCOCC3)C(=C\c3ccc(Cl)cc3)/CC2)n1,inactive
12,O=P(c1ccccc1)(c1ccccc1)c1nc(-c2ccccc2)oc1NCc1ccccc1,inactive
13,CCc1ccc(NC(=O)CSCc2nc(N)nc(Nc3ccccc3CC)n2)cc1,inactive
14,Cc1oc(-c2cccs2)nc1CSCC(=O)N1CCC2(CC1)OCCO2,inactive
15,CC(=O)c1sc(NC(=O)C2CC(=O)N(Cc3ccccc3)C2)nc1-c1ccccc1 (centres undefined),inactive
16,COC(=O)c1ccc(CSc2ccc3nnc(-c4ccc(F)cc4)n3n2)o1,inactive
17,Cc1noc(C)c1CSc1nnc(-c2cc(Cl)ccc2Cl)n1N,inactive
18,CCOc1ccc(Nc2c3c(nc4nncn24)CCC3)cc1,inactive
19,CCOC1=C2CN(S(=O)(=O)c3ccc(C)cc3)[C@H](c3ccccc3)C[C@@H]2N(S(=O)(=O)c2ccc(C)cc2)[C@H](c2cccc(C)c2)C1,inactive
20,Cc1ccc(C)c(N2CCN(S(=O)(=O)c3cc4c(cc3Cl)NC(=O)CO4)CC2)c1,inactive
21,COc1ccc2c(CC(=O)Nc3ccccc3N3CCOCC3)coc2c1,inactive
22,COc1cccc(/C=N/NC(=O)c2cc3c(OC)cccc3[nH]2)c1OC,inactive
23,CC1C/C(=N/Nc2ccc([N+](=O)[O-])cc2[N+](=O)[O-])CC(C)(C)C1 (centres undefined),inactive
24,O=C(CSC1=NCCS1)N1CCN(c2ccccc2)CC1,inactive
25,COc1ccc(Br)cc1CNC(=O)CCc1nc(-c2ccc(C)cc2)no1,inactive
26,O=C(N/N=C/c1cccc([N+](=O)[O-])c1)c1ccc(CN2CCOCC2)cc1,inactive

row,SMILES,Potency
1,CC1Cc2ccccc2N1c1ncnc(N)c1[N+](=O)[O-] (centres undefined),inactive
2,Cc1cc(CN(C)C(=O)c2cc(COc3ccc4ncccc4c3)on2)on1,inactive
3,Nc1nc2ccccc2n1C(=O)c1ccc(F)cc1,12.6 µM (active)
4,CCc1ccc2oc(-c3cc(N=Cc4cccc(OC)c4O)ccc3O)nc2c1,20 µM (active)
5,CCN1CCN(C(=O)c2ccc(NS(=O)(=O)c3ccccc3)cc2)CC1,inactive
6,O=C1Nc2ccc([N+](=O)[O-])cc2OC1CCN1CCN(c2ccccc2)CC1 (centres undefined),inactive
7,O=C(CNc1ccc(F)cc1F)NC(=O)NCc1ccco1,inactive
8,Cc1ccsc1C(=O)Nc1ccc2c(c1)OCCO2,22.4 µM (active)
9,CCOC(=O)c1ccc(N2C=C(C(=O)OC)C(c3ccc(OC)c(O)c3)C(C(=O)OC)=C2)cc1,inactive
10,CC(=O)c1cccc(NS(=O)(=O)c2ccc(N/C=C\C(=O)c3ccc(C)cc3)cc2)c1,inactive
11,COc1ccc(C[C@H]2CN3C(=NC[C@@H]3Cc3ccc(O)cc3)N2C[C@H](C)NC(=O)CCC2CCCCC2)cc1,inactive
12,Cc1nn(-c2cccc(Cl)c2)c2c1C(c1ccncc1)C(C#N)=C(N)O2 (centres undefined),inactive
13,CCOc1cc(CNCc2ccncc2)cc(Br)c1OCc1ccccc1F,inactive
14,COc1ccc(CN2C(=O)NC(=O)/C(=C/c3ccoc3)C2=O)cc1,inactive
15,CCN(CC)S(=O)(=O)c1ccc(C)c(NC(=O)CSc2nc3ccc(C)cc3[nH]2)c1,inactive
16,CN(c1ccc(C(=O)NCc2cccnc2)cc1)S(=O)(=O)c1ccc(Cl)cc1,inactive
17,COc1cc2[nH]c(=S)nc(NC3CCCCCC3)c2cc1OC,inactive
18,O=C(Nc1ccccn1)C(F)(F)C(F)(F)C(F)(F)C(F)(F)C(=O)Nc1ccccn1,inactive
19,CN1CCN(c2ncnc3c2[nH]c2ccc(F)cc23)CC1,inactive
20,Cc1nc2ccccc2c2oc(C(=O)N3CC(C)CC(C)C3)cc12 (centres undefined),inactive
21,Cc1ccc(-c2nnc(-c3ccccc3)c(N3CCOCC3)n2)cc1,inactive
22,N#C/C(=C\c1ccc(N2CCOCC2)o1)c1nc2ccccc2[nH]1,10 µM (active)
23,CCOc1ccccc1C(=O)NC(C(=O)N(C)Cc1ccc2c(c1)OCO2)C(C)C (centres undefined),inactive
24,COc1ccc(CCNC(=O)/C(C#N)=C/c2ccc(OCC(=O)NCC3CCCO3)cc2)cc1OC (centres undefined),inactive
25,O=C(CN1CCN(S(=O)(=O)c2ccc(Cl)cc2)CC1)Nc1ccc2c(c1)OCCO2,inactive
26,Nc1nc(CSc2n[nH]c(-c3ccccc3)n2)nc(Nc2ccccc2)n1,25.1 µM (active)

row,SMILES,Potency
1,Cc1nn2c3c(cnc2c1-c1ccc(F)cc1)C(=O)CC(c1ccccc1)C3 (centres undefined),inactive
2,COc1ccc(NC(=O)NC23CC4(C)CC(C)(CC(C)(C4)C2)C3)cc1OC,inactive
3,CC(C)(C)OC(=O)C[C@@H]1C/C=C\C[C@@H](CC(=O)N[C@@H](CO)Cc2ccccc2)C(=O)NC[C@@H](c2ccccc2)OC1=O,inactive
4,COc1ccccc1[C@]1(C)ON(c2ccccc2C(F)(F)F)C1=O,14.1 µM (active)
5,CC1(Cc2cc(Cl)ccc2C(F)(F)F)C(=O)Nc2c(Cl)cccc21 (centres undefined),inactive
6,COc1ccccc1OCC(=O)Nc1cc(S(=O)(=O)N2CCCCC2)ccc1N1CCCCC1,inactive
7,CN(c1ccc(OCC(=O)Nc2ccc(S(N)(=O)=O)cc2)cc1)S(=O)(=O)c1ccc(F)cc1,inactive
8,Cc1nc(NC(=O)c2cc3ccccc3o2)sc1C,17.8 µM (active)
9,CN1/C(=C\C(=O)COC(=O)CNC(=O)c2ccc3ccccc3c2)C(C)(C)c2ccccc21,inactive
10,COc1ccc(C(O)(CC(C)C)C(CN2CCOCC2)c2ccccc2)cc1 (centres undefined),inactive
11,Cc1cc(C)c(NS(=O)(=O)c2ccc3c(c2)NC(=O)CC(=O)N3)c(C)c1,inactive
12,CCOC(=O)c1nc2ccccc2s1,inactive
13,COc1ccc(C(C)(O)c2nc(-c3ccncc3)cs2)cc1 (centres undefined),inactive
14,O=C1NC(=O)N(CCc2ccc(F)cc2)C(=O)/C1=C/C=C/c1ccccc1,10 µM (active)
15,Cc1cccc(C(=O)n2c(=S)nc3cc(C)ccn32)c1,11.2 µM (active)
16,CSc1nc2ccc(NC(=O)c3ccccn3)cc2s1,15.8 µM (active)
17,O=C(COC(=O)c1ccco1)Nc1ccc2[nH]c(=O)[nH]c2c1,inactive
18,Cc1cc(-c2nc3cc(F)ccc3s2)ccc1N,12.6 µM (active)
19,O=C(NCCC1=CCCCC1)c1ccc(F)cc1,14.1 µM (active)
20,CCOc1ccc2nc(NC(=O)c3cccn(Cc4ccc(C)cc4)c3=O)sc2c1,inactive
21,Cc1nn2cc(-c3ncc(C(F)(F)F)cc3Cl)cnc2c1Br,8.91 µM (active)
22,COc1cccc2cc(C(=O)Nc3cccc(C)n3)c(=O)oc12,8.91 µM (active)
23,CCCCn1c(=O)c(CCC(=O)OC(C)C(=O)Nc2cccc(Cl)c2Cl)nc2ccccc21 (centres undefined),inactive
24,CCCCn1c(=O)[nH]c(=O)c2c1nc(CN1C(=O)c3ccccc3S1(=O)=O)n2CCC,inactive
25,O=C(Nc1ccc2nc(SCCOc3ccccc3)sc2c1)c1cccs1,inactive
26,CCOC(=O)Cn1nc(C)c(NC(=O)COc2ccc(OC)cc2)c1C,inactive

row,SMILES,Potency
1,Cc1ccc(CSCC(=O)N2CCN(Cc3ccc4c(c3)OCO4)CC2)cc1,inactive
2,CCOC(=O)C1(CCOc2ccccc2)CCN(Cc2ccc(OC)c(O)c2)CC1,inactive
3,Cc1ccc(-c2csc(Nc3ccc(S(N)(=O)=O)cc3)n2)o1,inactive
4,CC1CCc2sc(C(=O)N3CCN(c4ncccn4)CC3)cc2C1 (centres undefined),inactive
5,C=C[C@H](Cc1ccccc1)N(Cc1ccccc1)S(=O)(=O)N(Cc1ccccc1)[C@H](C=C)Cc1ccccc1,inactive
6,Cc1ccc(C(=O)COC(=O)c2cccc(NC(=O)c3ccc([N+](=O)[O-])cc3[N+](=O)[O-])c2)cc1,20 µM (active)
7,CCOc1cc(/C=N/Nc2cc(C)nc(-n3nc(C)cc3C)n2)ccc1O,inactive
8,COc1ccc(C2C3C=CCC(c4cccc(-c5ccc(C)cc5)c4)C3C(=O)N2Cc2ccccc2)cc1Cl (centres undefined),12.6 µM (active)
9,O=C(CCCOc1ccc(Cl)cc1)NCC1CCCO1 (centres undefined),inactive
10,COc1ccc(-c2cnc(SCC(=O)Nc3ccc4c(c3)OCO4)n2Cc2ccco2)cc1,inactive
11,O=C(CSc1nc2ccccc2c(=O)n1Cc1ccco1)c1ccc(F)cc1,inactive
12,COc1cc(OC)cc(C(=O)Nc2nnc(SCC(=O)NCc3ccco3)s2)c1,inactive
13,Cc1cc(-c2nc3ccccc3s2)ccc1N,7.94 µM (active)
14,CC(=O)Nc1scc(C)c1-c1nc2ccccc2s1,inactive
15,CCOc1ccc(CCNC(=O)c2ccc3c(c2)sc2nc(-c4ccc(F)cc4)cn23)cc1OCC,inactive
16,O=C1C(C=Nc2ccccc2)=C(O)c2ccccc21,10 µM (active)
17,Cc1cccc(OCCCCn2nnc3sc4c(c3c2=O)CCC(C)C4)c1 (centres undefined),inactive
18,CCC(=O)N(Cc1ccc2c(c1)OCO2)Cc1cc2cc(OC)ccc2[nH]c1=O,inactive
19,CCC1CCCCN1CCCCOc1cccc(Cl)c1 (centres undefined),inactive
20,CS(=O)(=O)c1ccc(C(=O)Nc2ccc(-c3nc4ccccc4[nH]3)cc2)cc1,inactive
21,Cc1nnsc1C(=O)N/N=C/c1ccc2ccccc2c1O,inactive
22,COc1cc(/C=C2/CCc3ccccc3C2=O)cc(OC)c1OC,inactive
23,COc1cc(C)c(-c2[nH]ncc2-c2csc(C)n2)c(O)c1,inactive
24,Cc1ccc(C(=O)O/N=C(\N)Cc2ccc([N+](=O)[O-])cc2)c(Cl)c1,inactive
25,Cc1ccc2nc(-c3ccc(NC(=O)CCS(=O)(=O)c4ccccc4)cc3)sc2c1,10 µM (active)
26,CC1(Cc2ccc(C(F)(F)F)o2)C(=O)Nc2cc(-c3ccc(F)cc3F)ccc21 (centres undefined),inactive
